27 compounds from PubChem BioAssay (NCATS) can be followed below.

Records with an inconclusive call do not appear. Unmarked numbers belong to inactive results. Calls of active or inactive are those of the source. Calls follow the shape of the dose curve; as a rule, active = well fitted cell-killing curve with a large enough effect; inconclusive = small, poorly fitted or top-dose-only effect; inactive = flat fitted curve, though single readings scatter. Starred links: 1 amine or outer side, 2 acyl side, 3 side chain; linkers in the order of their positions; H or OH if unused. Positions of bridges follow the written chain, without caps; N, C: chain ends. Non-standard residues stand in square brackets, D forms with d. Residues, ends and D or L forms follow the SMILES beside them. ξ: configuration not given here. *: point of attachment. X3 = C[C@@H](Oc1ccc([C@H](N[*:1])C(=O)[*:2])cc1)[C@]1(/C=C\C(=O)[*:3])CO1; d(aIle) = CC[C@H](C)[C@@H](N)C(=O)O; X2 = CC(C)[C@@H](O)C(C)C(=O)*; ξNMeF = CNC(Cc1ccccc1)C(=O)O; ξT = CC(O)C(N)C(=O)O; ξS = NC(CO)C(=O)O
% is scaled to controls: 0 for no effect and ±100 for the full control effect; potency is read from the fitted curve at half-maximal effect.

The nature of the experiment: U-118MG Cancer Cell Toxicity qHTS against the NCATS CANVASS Library (AID 1347351). Conditions: U-118MG viability, CellTiter-Glo luminescence, 72 h; series mostly up to 38.3 µM; activity change, negative = cytotoxicity: at the top concentration; outcome: at the top concentration. An excerpt: Natural products and their derivatives continue to be wellsprings of nascent therapeutic potential. However, many laboratories have limited resources for biological evaluation, leaving their previously isolated or synthesized compounds largely or completely untested. To address this issue, the Canvass library of natural products was assembled (https://tripod.nih.gov/canvass), in collaboration with academic and industry researchers, for quantitative high-throughput screening (qHTS) across a diverse set of cell-based and biochemical assays. The pure (>85% purity by liquid chromatography/mass spectrometry [LC/MS]) Canvass library of 346 natural products were submitted by 45 academic laboratories and companies around the world. We collected pure natural products to circumvent deconvolution and structure elucidation due to time and resource limitations. The library was formatted into 1536-well plates and evaluated in 50 qHTS (in an 11-pnt concentration series) bioassays with broad scope of disease-relevant mechanisms. The resulting data set from 50 different assays was then systematically analyzed to identify overall trends and specific natural products with interesting biological activities. Reported herein are the results of each individual qHTS and their corresponding assay protocol. National Center for Advancing Translational Sciences (NCATS), Rockville, MD National Institute of Health (NIH), Bethesda, Maryland
Cancer Cell Toxicity protocol for cell lines COV-362, OV-KATE, OV-SAHO, UWB1.289, UWB1.289-WTBRCA1, HEK-293, HPAF-II, Panc-1005, SW1088, or U-118MG. 1. In a 1536 well, white solid bottom tissue culture plates (Corning 7494), corresponding cells (COV-362, OV-KATE, OV-SAHO, UWB1.289, UWB1.289-WTBRCA1, HEK-293, HPAF-II, Panc-1005, SW1088, or U-118MG) were dispensed in each well at a final concentration of 1000 cells / well (6uL volume) using the Multidrop Combi (Thermo Fisher Scientific) dispenser. 2. The plates were incubated for 4 hours at 37 degrees C/5% CO2/95% Rh. 3. Compounds were pin transferred (~23nL volume) via Wako Pin-tool (Wako Automation, Richmond VA) equipped with a 1536 pin head. The assay plates were treated with compounds in an 11-pnt concentration series with a final concentration range of […] to 85uM. 4. Bortezomib was used as a single dose control (0.5mM column 4, rows 1 - 32) at a final concentration of 1.9uM and as a 16pnt titration (1mM; 1:2 dilution; 16-points; n = 2; column 3, rows 1 - 32) with final concentration range of 0.1nM - 3.8uM. 5. The assay plates were incubated for 72 hours at 37 degrees C/5% CO2/95% Rh. 6. 3uL CellTiter-Glo detection reagent was then added to the plates (columns 2 - 48, rows 1 - 32) and incubated at room temperature for additional 15min. 7. Luminescence signal was acquired via the ViewLux plate reader (PerkinElmer) using a clear filter, 2 second exposure and 2x binning settings.
Background: Quantitative high-throughput screening tests each substance at several concentrations.
For the compound `CO[C@@]12c3c(C)cc(O)c4c(=O)occ(c34)C(=O)[C@@H]1[C@]13COC(=O)c4c(O)cc(C)c(c41)C(=O)[C@H]2[C@@H]3OC(C)=O`, the “activity change, negative = cytotoxicity” value was -12.6%. Regarding `C=CC(C)(C)[C@@]12C[C@H]3C(=O)N/C(=C\c4cnc[nH]4)C(=O)N3[C@@H]1Nc1ccccc12`, the outcome was inactive.

As to `CCCC[C@@H]1CC[C@H]2CCCC(CCCO)N12` (some centres not stated), the “activity change, negative = cytotoxicity” value was -0.405%. Take `CO[C@H]1[C@H](O[C@H]2CC[C@]3(C=O)[C@H]4CC[C@]5(C)[C@@H](C6=CC(=O)OC6)CC[C@]5(O)[C@@H]4CC[C@]3(O)C2)O[C@H](C)[C@H](O)[C@@H]1OC`: the Potency was 94.3 nM (active). Regarding `C1=C2CCCN[C@H]2C2CC1[C@H]1CCCCN1C2` (some centres not stated), the “activity change, negative = cytotoxicity” value is -0.47%. Regarding `C=CC(C)(C)[C@@]12C[C@H]3C(=O)N/C(=C/c4cnc[nH]4)C(=O)N3[C@@H]1Nc1ccccc12`, the result was inactive. Regarding `CC(C)CC1C(=O)O[C@H](C(C)C)C(=O)N(C)C(CC(C)C)C(=O)O[C@@H](C(C)C)C(=O)N(C)C(CC(C)C)C(=O)O[C@H](C(C)C)C(=O)N(C)C(CC(C)C)C(=O)O[C@@H](C(C)C)C(=O)N1C` (some centres not stated), the “activity change, negative = cytotoxicity” value was -14.5%. Consider `CC[C@]12C=CCN3CC[C@]4(C(=C(C(=O)OC)C1)Nc1ccccc14)[C@@H]32`, for which the “activity change, negative = cytotoxicity” value is 1.22%. Turning to `CO[C@H]1C[C@H](O[C@H]2[C@@H](O)C[C@H](O[C@H]3CC[C@]4(C=O)[C@H]5CC[C@]6(C)C(C7=CC(=O)OC7)CC[C@]6(O)[C@@H]5CC[C@]4(O)C3)O[C@@H]2C)O[C@H](C)[C@H]1O[C@H]1C[C@@H](OC)[C@@H](O[C@@H]2O[C@H](CO)[C@@H](O)[C@H](O)[C@H]2O)[C@@H](C)O1` (some centres not stated), the Potency is 188 nM (active). As to `CC[C@H](C)[C@H]1NC(=O)[C@@H](NC(=O)C(C)[C@H](O)C(C)C)[C@@H](C)OC(=O)C2COC(=O)CNC(=O)/C=C\[C@]3(CO3)[C@@H](C)Oc3ccc(cc3)[C@H](NC1=O)C(=O)N(C)C(Cc1ccccc1)C(=O)NC(C(C)O)C(=O)N2` (some centres not stated) (X2-T[d(aIle)][X3][ξNMeF][ξT][ξS]; ester 1-C; linker 3-6 via G), the “activity change, negative = cytotoxicity” value is -9.22% [at 22.9 µM].

With `C/C=C/[C@@H]1[C@H]2C[C@@H](C)CC[C@@H]2C(C)=C[C@H]1C(=O)c1c(O)c(-c2ccc(O)cc2)c[nH]c1=O`, the “activity change, negative = cytotoxicity” value is -18%.

Consider `C=C(C)[C@H]1C(=O)c2c3c(cc4c5c(n1c24)[C@@]1(C)[C@@H](CC[C@H]2[C@](C)(/C=C/C=C(\C)C(=O)O)[C@@H](O)CC[C@@]21C)C5)C1=CC(C)(C)OC(C)(C)[C@H]1[C@@H]3O`, for which the Potency is 18800 nM (active).

For the compound `C[N+](C)(C)CCc1c[nH]c2ccccc12`, the call was inactive. In the case of `C/C=C1/CN2CC[C@@]34c5ccccc5N(C)[C@@H]3[C@@H]2C[C@@H]1[C@H]4C(=O)OC`, the “activity change, negative = cytotoxicity” value is -9.94%.

With `C/C=C1/CN2CC[C@]34C(=C(C(=O)OC)[C@H]1C[C@H]23)Nc1ccccc14`, the “activity change, negative = cytotoxicity” value is -12.1%. On the same count and under the same terms, with `COC1C(O)C(C)OC(OC2C(Oc3cccc4c(O)c5c(=O)oc6ccc(C)c7c(=O)oc(c34)c5c67)OC(C)C(O)C2O)C1O` (configuration not stated) the figure was -17.6%; with `CCCCC1CC[C@H]2CCCC(CCC)N12` (some centres not stated), -6.75%; with `CO[C@@H](/C=C/CC/C=C/C(=O)O)[C@@H](O)[C@H](C)/C=C(\C)[C@H](O)[C@H](C)C(=O)CCCC1CC(=O)NC(=O)C1`, 1.7%. For the compound `COC1=C(C2=C(OC)C(=O)c3cc4c(c(O)c3C2=O)C(=O)O[C@H](C)C4)C(=O)c2c(cc3c(c2O)C(=O)O[C@H](C)C3)C1=O`, the “activity change, negative = cytotoxicity” value was -6.46% [at 12.8 µM]. As to `c1ccc2nc3c(cc2c1)[nH]c1ccccc13`, the “activity change, negative = cytotoxicity” value is -12.4%. Still for that read-out and setting: in the case of `CC[C@@H]1CN2CCC3(Nc4cccc(OC)c4C3=O)[C@@H]2C[C@@H]1/C(=C\OC)C(=O)OC` (some centres not stated) it was -0.797%.

As for `C[C@]12CC(O)C3[C@@H](CC[C@@H]4C[C@@H](O)CC[C@]34CO)[C@@]1(O)CC[C@@H]2C1=CC(=O)OC1` (some centres not stated), the Potency was 2660 nM (active). Turning to `C=C[C@]12C=CCN3CC[C@@]4(c5ccccc5NC(=O)[C@@H]4C1)[C@@H]32`, the “activity change, negative = cytotoxicity” value is -0.346%. `CC[C@H]1CN2CCc3c([nH]c4cccc(OC)c34)[C@@H]2C[C@@H]1/C(=C\OC)C(=O)OC`: the Potency is 18800 nM (active). The same measure, in the same setting: with `C[C@]12CCC3[C@@H](CC[C@@H]4C[C@@H](O)CC[C@]34CO)[C@@]1(O)CC[C@@H]2C1=CC(=O)OC1` (some centres not stated) the figure was 841 nM (active). In the case of `O[C@H]1C=C[C@@]23CCN(Cc4cc5c(cc42)OCO5)[C@@H]3C1`, the “activity change, negative = cytotoxicity” value was -0.356%. For the compound `CCCC[C@@H](C)/C=C1/CN2CCC[C@H]2[C@@](C)(O)[C@@H]1O`, the “activity change, negative = cytotoxicity” value was -8.54%.
